Test [1] in a line: qHTS for Inhibitors of the Functional Ribonucleoprotein Complex (vRNP) of Lassa (LASV) Arenavirus: LASV Primary Screen - GLuc reporter signal (AID 1347082; calls by dose curve; tested in HEK293 reporter line; note: nearly all actives have a fitted effect of over 60% in size; note: potency is the fitted concentration of half-maximal effect; for activity change, negative = inhibition: % is set by controls: 0 for no effect and ±100 for the full control effect). (Quantitative high-throughput screening tests each substance at several concentrations.)
Test [2] in a line: qHTS for Inhibitors of the Functional Ribonucleoprotein Complex (vRNP) of Lymphocytic Choriomeningitis Arenaviruses (LCMV): Viability assay - alamar blue signal for LCMV Primary Screen (AID 1347085; calls by dose curve; tested in HEK293 reporter line; note: nearly all actives have a fitted effect of over 80% in size; note: potency is the fitted concentration of half-maximal effect).
Test [3] has as its target Nucleoprotein (Lymphocytic choriomeningitis virus (strain Armstrong)) (UniProt P09992). Put plainly: qHTS for Inhibitors of the Functional Ribonucleoprotein Complex (vRNP) of Lymphocytic Choriomeningitis Arenaviruses (LCMV): LCMV Primary Screen - GLuc reporter signal (AID 1347086). Note: % is set by controls: 0 for no effect and ±100 for the full control effect; nearly all actives have a fitted effect of over 70% in size.
A short description of test [4]: qHTS for Inhibitors of the Functional Ribonucleoprotein Complex (vRNP) of Lassa (LASV) Arenavirus: Viability assay - alamar blue signal for LASV Primary Screen (AID 1347083; calls by dose curve; tested in HEK293 reporter line; note: nearly all actives have a fitted effect of over 80% in size; note: potency is the fitted concentration of half-maximal effect).
The nature of test [5]: Primary qHTS to identify inhibitors of SARS-CoV-2 cell entry (AID 1645846). Note: nearly all actives have a fitted effect of over 45% in size. Note: potency is the fitted concentration of half-maximal effect. The conditions noted are these: activity change, negative = inhibition: at 57.1 µM (top of the series) unless noted. The essentials: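 Using luciferase-reporting pseudoviruses carrying Wuhan-Hu-1 spike, the screen tracks entry into stably ACE2-expressing cells over 48 hr. Activity is expressed relative to spike particles versus particles lacking any fusion protein.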

A short description of test [6]: Cytotoxicity counterscreen for inhibitors of SARS-CoV-2 cell entry (AID 1645845). Note: nearly all actives have a fitted effect of over 50% in size. Note: potency is the fitted concentration of half-maximal effect. The essentials:
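Counterscreen run in the same HEK293-ACE2 line as the pseudotyped-particle entry assay, without particles. Viability after 48 h at 37 C was read as ATP luminescence, scaled between cell-containing and cell-free wells.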
A general note: A counterscreen serves to expose hits that act by an unwanted route or on another target.

Test [7] in a line: Validation screen for inhibitors of Lassa infection (AID 463096). Note: % is set by controls: 0 for no effect and ±100 for the full control effect.
Test [8] can be described thus: Inducers of the Endoplasmic Reticulum Stress Response (ERSR) in human glioma: Validation (AID 504836; active = well fitted curve in the direction sought with a large enough effect; an effect the other way counts as inactive or inconclusive; note: 0% is about no effect). The essentials:
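Stably transfected U87-MG glioma cells carrying a GRP78-based luciferase sensor; 16 h compound incubation. Luminescence end-point read 10 min after Bright-Glo addition at room temperature.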

Test [9] concerns the target Alpha-galactosidase (Coffea arabica) (UniProt Q42656). In words: Counterscreen for Glucocerebrosidase Inhibitors: qHTS Assay for Coffee Bean alpha-Galactosidase at pH 4.5 (AID 957; active = well fitted curve in the direction sought with a large enough effect; an effect the other way counts as inactive or inconclusive;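 note: plate controls were enzyme alone for no effect and no enzyme for full effect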). The essentials:
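Quantitative HTS of compounds (0.7 nM to 77 uM) against coffee bean alpha-galactosidase at pH 4.5, measuring 4-methylumbelliferone fluorescence released from 80 uM substrate.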

The target is the same in test [10]. Put plainly: Counterscreen for Glucocerebrosidase Inhibitors: qHTS Assay for Coffee Bean alpha-Galactosidase at pH 5.9 (AID 998; active = well fitted curve in the direction sought with a large enough effect; an effect the other way counts as inactive or inconclusive;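 note: plate controls were uninhibited enzyme for no effect and no-enzyme basal signal for full effect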). The essentials: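 Enzyme 2 nM + cpd (0.7 nM–77 uM titration) + 4-MU-alpha-Gal 80 uM, pH 5.9 citrate/Tween-20, RT 20 min, NaOH/glycine stop pH 10, fluor 365/440. Normalized to no-enzyme and full-activity controls; Hill-fit AC50.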

Results filed as inconclusive are left out. The source made the active and inactive calls. Unless noted, calls come from the whole dose curve.

Nucleoprotein (Lymphocytic choriomeningitis virus (strain Armstrong)), sequence (P09992 whole entry, looked up): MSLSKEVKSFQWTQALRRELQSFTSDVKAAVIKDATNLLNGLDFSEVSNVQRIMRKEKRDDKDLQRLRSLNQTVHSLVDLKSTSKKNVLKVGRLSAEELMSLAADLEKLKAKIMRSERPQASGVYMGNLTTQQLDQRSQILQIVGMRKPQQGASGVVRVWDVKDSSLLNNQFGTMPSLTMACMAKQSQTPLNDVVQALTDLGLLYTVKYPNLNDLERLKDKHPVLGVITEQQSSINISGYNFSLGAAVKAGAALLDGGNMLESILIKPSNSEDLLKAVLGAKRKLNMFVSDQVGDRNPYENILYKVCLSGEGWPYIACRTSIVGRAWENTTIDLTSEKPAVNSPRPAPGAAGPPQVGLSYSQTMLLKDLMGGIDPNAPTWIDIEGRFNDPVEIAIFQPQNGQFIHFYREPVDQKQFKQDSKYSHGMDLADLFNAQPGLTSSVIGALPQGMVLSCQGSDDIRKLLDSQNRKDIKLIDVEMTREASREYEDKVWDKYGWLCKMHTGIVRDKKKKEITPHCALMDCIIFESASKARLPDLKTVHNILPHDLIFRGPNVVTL
Alpha-galactosidase (Coffea arabica), sequence (Q42656 whole entry, looked up): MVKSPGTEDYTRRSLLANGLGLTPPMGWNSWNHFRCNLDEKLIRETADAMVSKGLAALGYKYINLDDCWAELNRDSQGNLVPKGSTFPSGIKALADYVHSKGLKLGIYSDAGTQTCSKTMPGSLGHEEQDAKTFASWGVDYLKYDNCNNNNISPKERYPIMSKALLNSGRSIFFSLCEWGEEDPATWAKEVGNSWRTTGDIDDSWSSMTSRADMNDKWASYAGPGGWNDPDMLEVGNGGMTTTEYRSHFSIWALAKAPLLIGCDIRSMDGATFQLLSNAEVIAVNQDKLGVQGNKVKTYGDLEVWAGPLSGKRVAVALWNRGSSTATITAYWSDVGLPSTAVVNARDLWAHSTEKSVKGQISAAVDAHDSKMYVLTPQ

Turning to `C[C@]12CC[C@H]3C(=CCc4cc(O)ccc43)[C@@H]1CCC2=O`, the Potency entry in [1], in test [2] and in test [3] was “inactive” each time.
On to `C[C@]12CC[C@@H]3c4ccc(O)cc4CC[C@H]3[C@H]1C[C@@H](O)[C@H]2O`, for which the Potency result in test [1] was “inactive”. Further, the Potency in test [2] was 9.68 µM (active).
Regarding `CCc1ccc(OCc2ccccc2C(=O)Nc2ccc3nc(C)cc(N)c3c2)cc1`, the Potency is 12.2 µM (active) in test [1], 21.7 µM (active) in [4] and 10 µM (active) in test [5].
Turning to `Cc1nccc2c1[nH]c1ccc(Br)cc12`, the Potency entry in test [1], in test [2] and in [3] was “inactive” each time.
For `O=C(O)CCCCCC(=O)NN=C1CCCC1`, the Potency entry in test [1], in [4] and in [6] was “inactive” in each case. Also, in [5], the activity change, negative = inhibition is -16.8%.
With `CC=C(C(=CC)c1ccc(O)cc1)c1ccc(O)cc1`, the Potency entry in test [1] is “inactive”. The Potency in test [2] is 2.43 µM (active).
As for `CCN(CC)CCCCNc1ncc2c(n1)N(C)C(=O)N(c1c(Cl)c(OC)cc(OC)c1Cl)C2`, the results for the Potency in [1], in [4] and in test [5] were 34.3 µM (active), 34.3 µM (active) and 6.31 µM (active), respectively.
Regarding `C[C@@]1(C2CCCC2)Cc2cc(OCC(=O)O)c(Cl)c(Cl)c2C1=O`, the Potency entry in test [7], in [1] and in test [4] was “inactive” in each case. Further, the compound was classed as inactive in test [8].
For `C=CC(=O)Nc1cc(NC(=O)c2ccc(C)c(NC(=O)c3ccno3)c2)cc(C(F)(F)F)c1`, the Potency result in test [1], in test [2] and in test [3] was “inactive” throughout.
Take `CCN(CC)CCNC(=O)c1ccc2nc(-c3ccccc3)c(-c3ccc(CN4CCC(n5c(=O)[nH]c6ccccc65)CC4)cc3)nc2c1`: the Potency was 34.3 µM (active) in test [1], 21.7 µM (active) in test [4], 5.62 µM (active) in test [6] and 4.47 µM (active) in [5].
Turning to `O=c1c(O)c(-c2ccccc2)oc2ccccc12`, the Potency result in test [1], in [2] and in test [3] was “inactive” in each case.
As to `Nn1nnc2ccccc21`, the result in test [9], in test [10] and in test [8] was inactive. Also, the Potency entry in [7], in test [1] and in [4] was “inactive” in each case.
As for `CCc1ccc(/C=C2/SC(=S)NC2=O)cc1`, in [8], the compound was called inactive. The Potency result in test [1] and in [4] was “inactive” in each case. Moreover, the Potency was 10 µM (active) in test [6] and 31.6 µM (active) in test [5].
For `Cc1ccc([C@@H]2O[C@H](CO)[C@@H](O)[C@H](O)[C@@H]2O)cc1Cc1ccc(-c2ccc(F)cc2)s1`, the Potency entry in test [1] was “inactive”. For the same compound, the Potency in test [2] is 34.3 µM (active).
As for `COc1ccc(-c2cc(=O)c3c(OC)c(OC)c(OC)c(OC)c3o2)cc1`, the Potency result in test [1], in test [2] and in test [3] was “inactive” throughout.
With `O=C(C=Cc1ccccc1O)c1ccccc1O`, the Potency result in test [1] and in test [2] was “inactive” in each case.
For `COc1cc2c(cc1OC)-c1cc3cc(OC)c(OC)cc3c(=O)n1CC2`, the Potency result in test [1], in test [2] and in test [3] was “inactive” in each case.
In the case of `Nc1ccc(S(=O)(=O)Nc2ncccn2)cc1`, the Potency result in test [1], in test [2] and in [3] was “inactive” throughout.
For `C=C1C[C@H](OC(=O)C(C)(O)CCl)C2C(=C)C(=O)O[C@@H]2C2C1C[C@H](O)[C@]2(O)CCl` (stereo partly drawn), the Potency result in test [1], in test [2] and in test [3] was “inactive” each time.
For the compound `O=C1NC(=O)C(=Cc2ccc3nccnc3c2)S1`, the Potency entry in test [1], in test [2] and in test [3] was “inactive” each time.
On to `CNC(=O)c1c(F)cccc1Nc1nc(Nc2cc3c(cc2OC)CCN3C(=O)CN(C)C)nc2[nH]ccc12`, for which the Potency entry in test [1], in test [4] and in [6] was “inactive” throughout. Also, in test [5], the Potency was 20 µM (active).
